The values that follow come from PubChem BioAssay (NCATS).

SMILES strings stand for the structures. Several values for one entry are separate records, joined by “and”; a condition that tells them apart may be missing. Identical values can stand only once. A number with no mark means an inactive call. Inconclusive results are not listed. Activity calls are given as the source filed them. Unless noted, calls come from the whole dose curve; as a rule, active = well fitted curve in the direction sought with a large enough effect; inconclusive = small, poorly fitted or top-dose-only effect, or another doubt; inactive = no such curve, though single readings can be large; an effect the other way counts as inactive or inconclusive. Where a SMILES comes first, the peptide text is derived from it. Bridges are numbered along the chain shown (N, C = ends). [ ]: non-standard residue; d: D form. The star is where a group is joined. X2 = CC[C@H](C)CCCCC(=O)*; Dab = NCC[C@H](N)C(=O)O

Test [1] is described as follows: Drug repurposing screens with cells derived from glioblastoma tumor samples (AID 1345199). For activity, negative = cell killing: % is set by controls: 0 for no effect and ±100 for the full control effect. Note: nearly all actives have a fitted effect of over 40% in size. Note: potency is the fitted concentration of half-maximal effect. The conditions noted are these: GBM patient neurospheres viability, ATP luminescence, 48 h. In a few lines: (§1)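 Four patient lines of CD133+ GBM neurospheres were screened at several concentrations; hits were retested in those lines plus three slower-growing GBM lines, using 48-hour treatment and ATP-based viability.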

The next test concerns astro (control astrocytes). The test is described as above. The conditions noted are these: viability, ATP luminescence, 48 h; series mostly up to 45.9 µM. An outline of the steps: as §1
A short description of test [2]: qHTS assay to identify inhibitors of the type 1 interferon - major histocompatibility complex class I in skeletal muscle: Counter screen cell viability and HiBit confirmation (AID 1347412). For activity change, negative = inhibition: % is set by controls: 0 for no effect and ±100 for the full control effect. Note: nearly all actives have a fitted effect of over 60% in size. Note: potency is the fitted concentration of half-maximal effect. The conditions noted are these: iHSKM muscle cells + IFN-b, HiBiT or CellTiter-Glo, 24 h, Viability. In a few lines: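 HLA-B*08:01–HiBiT knock-in immortalized human myoblasts (C25cl48) stimulated with 4.0 ng/ml human IFN-beta and dosed with compound in a 12-point 1:3 titration (top final 46 uM). After 24 hrs at 37 C, HiBiT lytic luminescence or CellTiter Glo ATP read out.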
(In general: Quantitative high-throughput screening tests each substance at several concentrations.)

Test [3] deals with Nuclear receptor subfamily 1 group I member 2 (Rattus norvegicus) (UniProt Q9R1A7). The test can be described thus: qHTS assay for small molecule activators of the rat pregnane X receptor (rPXR) signaling pathway (AID 651751; call rule not given here; note: 0% is about no effect). The conditions noted are these: rPXR reporter cells, luciferase (One-Glo), 24 h.
Test [4] in a line: qHTS assay for small molecule activators of the human pregnane X receptor (PXR) signaling pathway (AID 720659; call rule not given here; note: 0% is about no effect). The conditions noted are these: DPX-2 HepG2 CYP3A4-luciferase, 24 h; series mostly up to 92.3 µM.
Setting [5] is: at 45.9 µM (top of the series), tumour line B.
The mark [6] stands for this setting: at 45.9 µM (top of the series), tumour line D.
Setting [7] is: at 46 µM (top of the series), tumour line A.
[8] abbreviates: at 46.1 µM (top of the series), tumour line C.

Nuclear receptor subfamily 1 group I member 2 (Rattus norvegicus), sequence (Q9R1A7 whole entry, looked up): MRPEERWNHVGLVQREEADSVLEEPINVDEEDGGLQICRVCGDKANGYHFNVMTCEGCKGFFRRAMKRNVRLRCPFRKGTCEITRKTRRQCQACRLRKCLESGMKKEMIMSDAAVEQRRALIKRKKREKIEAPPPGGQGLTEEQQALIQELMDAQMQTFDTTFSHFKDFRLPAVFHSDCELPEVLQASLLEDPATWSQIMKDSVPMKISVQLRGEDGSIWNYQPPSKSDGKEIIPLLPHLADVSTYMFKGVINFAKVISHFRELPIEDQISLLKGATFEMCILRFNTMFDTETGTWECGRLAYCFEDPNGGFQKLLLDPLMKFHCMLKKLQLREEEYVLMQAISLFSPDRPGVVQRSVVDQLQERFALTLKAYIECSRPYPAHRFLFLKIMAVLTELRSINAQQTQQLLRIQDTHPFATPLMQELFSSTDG

Turning to `C=C[C@]1(C)C[C@@H](OC(=O)CO)[C@]2(C)[C@H](C)CC[C@]3(CCC(=O)[C@H]32)[C@@H](C)[C@@H]1O`, the activity, negative = cell killing in test [1] (setting [5]) was -6.6%; in test [1] (setting [6]), -13.7%; in test [1] (setting [7]), -29.8%; in test [1] (setting [8]), -2.01%. Also, the Potency entry with astro is “inactive”.

Take `CCCCc1cc2c(=O)c(C(=O)OC)c[nH]c2cc1OCc1ccccc1`: the activity, negative = cell killing in test [1] (setting [5]) is -16.1%; in test [1] (setting [6]), -19.6%; in test [1] (setting [8]), -7.65%. Also, the Potency entry in the test with astro is “inactive”.

For `COc1ccc(CCNCC(O)COc2cccc(C)c2)cc1OC` (centres undefined), the activity, negative = cell killing in test [1] (setting [5]) is -28.4%; in test [1] (setting [8]), -25.3%. The Potency in test [1] (tumour line A) was 11.2 µM (active). In the test with astro, the Potency result was “inactive”.

On to `COc1ccc(C(=O)Nc2ccccc2CCC2CCCCN2C)cc1` (centres undefined), for which the activity, negative = cell killing in test [1] (setting [5]) was -11.1%; in test [1] (setting [6]), -17.7%; in test [1] (setting [8]), -23.4%. In test [1] (tumour line A), the Potency is 10 µM (active). Also, the Potency entry with astro was “inactive”.

Regarding `CN[C@@H]1CCc2[nH]c3ccc(C(N)=O)cc3c2C1`, the results for the activity, negative = cell killing in test [1] (setting [5]), in test [1] (setting [6]) and in test [1] (setting [8]) were -9.15%, -11.6% and 28.3%, respectively. In addition, the Potency result in the test with astro is “inactive”.

Consider `O=S(O)CO`, for which the activity, negative = cell killing in test [1] (setting [5]) is 4.97%; in test [1] (setting [6]), -2.6%; in test [1] (setting [8]), -1.44%. For the same molecule, the Potency entry with astro is “inactive”.

Turning to `CC[C@H](C)CCCCC(=O)N[C@@H](CCN)C(=O)N[C@H](C(=O)N[C@@H](CCN)C(=O)N[C@H]1CCNC(=O)[C@H]([C@@H](C)O)NC(=O)[C@H](CCN)NC(=O)[C@H](CCN)NC(=O)[C@H](CC(C)C)NC(=O)[C@@H](CC(C)C)NC(=O)[C@H](CCN)NC1=O)[C@@H](C)O` (X2-[Dab]T[Dab][Dab][Dab][dL]L[Dab][Dab]T; lactam 4-C), the activity, negative = cell killing in test [1] (setting [5]) was 6.46%; in test [1] (setting [6]) it was 12.6%; in test [1] (setting [8]) it was -10.4%. Also, in the test on astro, the Potency entry was “inactive”.

Turning to `CC(=O)N[C@@H](C=O)[C@H](O)[C@H](O)[C@@H](O)CO`, the activity, negative = cell killing in test [1] (setting [5]) was -7.64% and 0.13%; in test [1] (setting [6]), -11.8% and 0.539%; in test [1] (setting [7]) it was 1.93%; in test [1] (setting [8]), 6.46% and 10.4%. For the same molecule, the Potency entry in the test on astro was “inactive”.

For the molecule `CC(C)(C)NC(=O)[C@H]1CC[C@H]2[C@@H]3CC=C4C=C(C(=O)O)CC[C@]4(C)[C@H]3CC[C@]12C`, the figures for the activity, negative = cell killing in test [1] (setting [5]), in test [1] (setting [6]) and in test [1] (setting [8]) were -3.87%, 0.505% and -11%, respectively. For the same molecule, the Potency entry with astro is “inactive”.

`CCCCCCCCCCCCCCCCCC(=O)[O][Al]`: the activity, negative = cell killing is -8.38% in test [1] (setting [5]), -6.36% in test [1] (setting [6]), -12.4% in test [1] (setting [7]) and -6.43% in test [1] (setting [8]). Besides, the Potency result with astro was “inactive”.

Take `C=CS(=O)(=O)O`: the activity, negative = cell killing in test [1] (setting [5]) is -2.55%; in test [1] (setting [6]), -4.12%; in test [1] (setting [8]), -10.9%. The Potency result with astro was “inactive”.

On to `CC#CCC(C)[C@H](O)/C=C/[C@@H]1[C@H]2c3cccc(CCCC(=O)O)c3O[C@H]2C[C@H]1O` (some centres undefined), for which the activity, negative = cell killing in test [1] (setting [5]) is -5.83%; in test [1] (setting [6]), 2.53%; in test [1] (setting [8]), -26.2%. Besides, the Potency entry in the test with astro was “inactive”.

As for `CCCCCCCCCCCCCCCCCC(=O)OCCO`, the activity, negative = cell killing in test [1] (setting [5]) was -18.6%; in test [1] (setting [6]), -21.2%; in test [1] (setting [8]), -6.14%. Moreover, the Potency result with astro is “inactive”.

`NCCCC[C@H](NC(=O)[C@@H]1CCCN1C(=O)[C@@H]1CSSC[C@H](N)C(=O)N[C@@H](Cc2ccccc2)C(=O)N[C@@H](Cc2ccccc2)C(=O)N[C@@H](CCC(N)=O)C(=O)N[C@@H](CC(N)=O)C(=O)N1)C(=O)NCC(N)=O`: the activity, negative = cell killing is -4.48% in test [1] (setting [5]), -4.17% in test [1] (setting [6]), -29.5% in test [1] (setting [7]) and -22.2% in test [1] (setting [8]). Further, in the test with astro, the Potency result was “inactive”.

For `CCN1CCCC1CNC(=O)c1cc(S(=O)(=O)CC)ccc1OC` (centres undefined), the activity, negative = cell killing in test [1] (setting [5]) was -1.25% and -14.5%; in test [1] (setting [6]), -0.732% and -9.3%; in test [1] (setting [7]), -20%; in test [1] (setting [8]) it was 11.5% and 15.2%. Further, the Potency result with astro was “inactive”.

As to `CN1CC(O)c2cc(N=NC(N)=O)c(O)cc21` (centres undefined), in test [1] (setting [7]), the activity, negative = cell killing is -26.7%.

As for `CCOC(=O)Nc1ccc2c(c1)N(C(=O)CN(C)C)c1ccccc1CC2`, in test [1] (at 99.2 µM (top of the series), tumour line C), the activity, negative = cell killing was -30.7%.

With `COC(=O)Nc1cc(Nc2cc(NC3CC3)c3ncc(C#N)n3n2)c(Cl)c(N2CCN(C)CC2)c1`, in test [2], the Potency was 17.6 µM (active).

On to `NC(=O)c1cnc(N[C@@H]2CCCC[C@@H]2N)nc1Nc1cccc(-n2nccn2)c1`, for which the activity change, negative = inhibition in test [2] (at 45.9 µM (top of the series)) is -17.1%.

Regarding `CCCCCCCC/C=C\CCCCCCCC(=O)OC[C@@H](O)[C@H]1OC[C@H](O)[C@H]1O`, the max response in test [3] was 1.88%. Also, in test [4], the molecule was called inactive.

`COC(C)=O`: the max response in test [3] was 5.57%. Also, the molecule was classed as inactive in test [4].
